Screening data from PubChem.
PolyA inh: inhibitors of polyadenylation in S. cerevisiae; S. cerevisiae SKY197-pL101 polyadenylation reporter, beta-gal luminescence; efflux-impaired pdr1/pdr3 knockout yeast; score 100 = 6 SD above DMSO; activity score, % at 12 µM; actives 0.02% (n = 300,000);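 active = lowest replicate activity score at least 50, where 100 means six control SD above control mean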;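 note: yeast exposed to compound for 9 h at 30 °C; higher score means more reporter readthrough which indicates perturbed polyadenylation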
NALP1 yeast inh: blocks the NALP1 inflammasome reconstituted in yeast; inhibition, % at 10 µM; AID 2071; actives 0.61% (n = 280,000); S. cerevisiae NALP1/ASC/caspase-1 growth, X-gal OD620, 72 h; in the data active = inhibition mostly above about 24%, no sharp cut-off; inactive = mostly below about 32%
HTR5A inv ctr: inverse agonist of human HTR5A in OPRM1-OPRD1 counter-screen. P47898. HTR5A cell line, luminescence, inverse agonism. inhibition, % at 9.3 µM. actives 0.083% (n = 340,000); in the data active = inhibition mostly above about 23%, no sharp cut-off; inactive = mostly below about 18%
OPRM1-OPRD1 inv: inverse agonists of human mu-delta opioid receptor heterodimerization | cell-based MOR-DOR heterodimer luminescence, inverse agonism | inhibition, % at 9.3 µM | actives 0.21% (n = 340,000) | AID 504357; in the data active = inhibition above about 22%, passing the limit was not always enough
Target sequence (P35372 whole entry, looked up): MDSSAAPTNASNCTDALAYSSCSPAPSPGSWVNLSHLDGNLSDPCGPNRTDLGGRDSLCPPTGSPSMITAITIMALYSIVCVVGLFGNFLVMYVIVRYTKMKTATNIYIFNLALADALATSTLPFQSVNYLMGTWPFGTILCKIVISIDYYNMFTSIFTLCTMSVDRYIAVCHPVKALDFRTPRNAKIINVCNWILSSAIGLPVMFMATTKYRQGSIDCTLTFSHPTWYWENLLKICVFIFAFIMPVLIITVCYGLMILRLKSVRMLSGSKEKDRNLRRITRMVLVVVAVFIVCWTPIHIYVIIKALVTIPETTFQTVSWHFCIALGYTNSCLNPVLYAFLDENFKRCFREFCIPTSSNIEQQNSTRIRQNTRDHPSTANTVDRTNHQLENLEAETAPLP
Target sequence (P41143 whole entry, looked up): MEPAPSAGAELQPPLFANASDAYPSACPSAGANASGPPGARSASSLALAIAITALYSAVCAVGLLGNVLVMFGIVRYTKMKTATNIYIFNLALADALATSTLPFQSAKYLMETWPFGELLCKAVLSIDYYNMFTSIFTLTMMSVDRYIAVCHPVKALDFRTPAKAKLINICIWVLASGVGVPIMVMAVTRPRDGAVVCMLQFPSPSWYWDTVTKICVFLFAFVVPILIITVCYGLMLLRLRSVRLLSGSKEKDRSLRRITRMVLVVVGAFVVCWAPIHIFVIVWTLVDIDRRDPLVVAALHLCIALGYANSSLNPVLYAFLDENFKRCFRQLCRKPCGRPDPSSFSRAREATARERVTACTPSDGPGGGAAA
HTR5A ag: activates human HTR5A in OPRM1-OPRD1 agonist counter-screen; activation, % at 9.3 µM; actives 0.61% (n = 340,000); P47898; HTR5A agonist assay, luminescence, cell-based; in the data active = activation mostly above about 9.5%, no sharp cut-off; inactive = mostly below about 7.6%
OPRM1-OPRD1 ag: OPRM1-OPRD1 heterodimerization agonism; cells, luminescence; actives 0.3% (n = 340,000); activation, % at 9.3 µM; AID 504326; P35372+P41143; in the data active = activation above about 18%
Hits are given with their value; n = inactive; x = no result shown. Rows were chosen to be rich in hits. Some 1.6% of all compounds tested hit in one or more screens of this group.

SMILES	PolyA inh	NALP1 yeast inh	HTR5A inv ctr	OPRM1-OPRD1 inv	HTR5A ag	OPRM1-OPRD1 ag
O=C(c1ccccc1Cl)N1CCC(N2CCC(C(=O)N3CCCC3)CC2)CC1	n	n	n	n	12.6	n
COc1cccc(OCc2cc(C3Nc4ccccc4C(=O)N3Cc3ccco3)ccc2OC)c1 (stereo unspecified)	n	n	n	n	n	n
Cc1ccc(/C=C/c2ccc(=O)n(Cc3ccccc3Cl)n2)cc1	n	37	n	n	n	n
CCOC(=O)c1ccc(-n2c(C)ccc2C)cc1	n	n	n	n	n	n
Cc1ccc(OCCC(=O)N2CCN(c3ccc(O)cc3)CC2)cc1	n	38	n	n	n	n
COc1cc(/C=N/N=C(N)N)ccc1OCc1ccc(Cl)cc1	n	n	n	n	10.5	n
NCCNC(=O)c1c(O)c2cccc3c2n(c1=O)CCC3	n	35.3	n	n	n	n
COc1ccc(C(=O)c2c(NC(C)=O)sc3c2CCN(C(=O)OC(C)(C)C)C3)cc1	n	44.1	x	x	x	x
CC(C)c1ccc(S(=O)(=O)/N=C2/C=C(Sc3ncn[nH]3)C(=O)c3ccccc32)cc1	x	n	n	n	n	25
CC(C)(C)c1ccc(OCCCC(=O)NC2=NCCS2)cc1	n	36	n	n	n	n
CCn1cc(C(=O)OCC(=O)Nc2ccccc2OC(F)F)c(=O)c2ccc(C)nc21	x	x	n	n	n	n
COc1cc(NC(=O)Cc2ccc(Cl)cc2)ccc1NC(=O)c1ccco1	n	37.7	n	n	n	n
CN(C)c1ccc(NC(=O)CN2CCC(O)(c3ccccc3)CC2)cc1	n	29	n	n	n	n
Cn1c(=O)[nH]c(NC2CCCCC2)c(N=O)c1=O	n	n	n	n	n	n
Cc1ccc(-c2cc(NC(=O)CCl)n(-c3ccccc3)n2)cc1	n	x	n	n	n	n
CN(Cc1ccno1)Cc1cn(Cc2ccccc2)nc1-c1ccc2c(c1)OCO2	n	29	n	n	n	n
CC1CN(C(=O)CCS(=O)(=O)c2ccccc2)CC(C)O1 (stereo unspecified)	n	n	n	n	14.2	n
CCOC(=O)[C@H]1[C@H]2COc3ccc(Br)cc3[C@@H]2N2C(=O)CN(CC3CCCO3)C(=O)[C@@]12C (stereo partly specified)	x	x	n	n	n	n
Cc1cccc2c1NC(=O)C2=O	x	x	n	41	n	n
O=C(NC(=S)Nc1nc2ccccc2s1)c1ccco1	n	n	n	n	n	n
Cc1ccc(S(=O)(=O)N/N=C\c2ccc3c(c2)OCO3)c(C)c1	n	n	n	n	10.8	n
COc1c(Cl)cc(Cl)cc1CNc1ccc(S(N)(=O)=O)cc1	n	n	n	n	n	n
Cc1ccc(S(=O)(=O)CCNC(=O)Cc2ccc(Cl)cc2)cc1	n	n	n	n	n	n
Cc1ccc(NC(=S)NCC2CCN(C(C)c3ccccc3)C2)cc1 (stereo unspecified)	n	n	n	n	n	n
O=C(c1c(O)c2ccccc2oc1=O)C1CCCCC1	n	n	n	n	n	n
SMILES	PolyA inh	NALP1 yeast inh	HTR5A inv ctr	OPRM1-OPRD1 inv	HTR5A ag	OPRM1-OPRD1 ag
CCOCCCNc1nc2c(C)cccn2c(=O)c1/C=C1\SC(=S)N(C(C)CC)C1=O (stereo unspecified)	n	n	n	n	n	18
CC[n+]1c(/C=C/c2ccc(N(C)C)cc2)ccc2ccccc21	n	92	n	n	n	n
Nn1cc(-c2ccccc2)nc1SCC(=O)NCCN1C(=O)CSC1=O	n	n	n	n	n	n
CN(C)CCCN(Cc1ccccc1)C(=S)Nc1ccc(F)c(Cl)c1	n	33	n	n	n	n
O=C(CSc1nc(=O)n(CCCN2CCOCC2)c2c1CCC2)Nc1ccc([N+](=O)[O-])cc1	n	x	n	n	n	n
Cc1cc(C)c(OCC(O)CN2CCN(c3ccccn3)CC2)c(C)c1 (stereo unspecified)	n	n	n	n	n	n
Cc1cccc(C(=O)NNC(=O)c2ccccc2C)c1	n	n	n	n	n	n
c1ccc(Nc2nc(N3CCCC3)nc(N3CCCC3)n2)cc1	n	n	n	n	13	n
CCOC(=O)c1ccc(N2C(=O)CC(Sc3nnc(C)s3)C2=O)cc1 (stereo unspecified)	n	40	n	n	n	n
Cc1ccc(CNC(=O)c2csc3c2CCCCC3)cc1	n	43	n	n	n	n
N#C/C(=C\c1ccc([N+](=O)[O-])o1)c1nc2ccccc2[nH]1	711	101	x	x	x	x
Cc1cc(NC(=O)CSc2nccn2C)n(-c2ccccc2)n1	n	x	n	n	14	n
CCOC(=O)c1cc(-c2ccc(Cl)s2)[nH]n1	n	43.8	n	n	n	n
COCC(C)n1c(C)cc(C(=O)COC(=O)C2=NN(c3ccccc3)C(=O)CC2)c1C (stereo unspecified)	n	n	n	n	n	n
CC(C)/C=C1\CC/C(=C\c2cccnc2)C1=O	n	n	n	n	n	n
CNn1cnc2ccsc2c1=O	n	n	n	n	n	n
CCOC(=O)N1CCc2c(sc(NC(=O)Cc3ccccc3)c2C(=O)c2ccc(OC)cc2)C1	n	n	n	n	n	n
Cc1ccc(SCC(=O)OCn2nnc3ccccc3c2=O)cc1C	n	n	n	n	n	n
COc1ccc(CNC(=O)C2=CC(c3ccc(OC)cc3)=NS(=O)(=O)N2C)cc1	n	n	n	n	n	n
O=c1n(-c2ccccc2)c(=O)n2n1CCC2	n	n	n	n	10	n
O=C(NC1CCN(Cc2ccccc2)C1)c1cc(COc2ccc(F)cc2F)on1 (stereo unspecified)	n	28.5	n	n	n	n
COc1ccccc1OCC(O)Cn1c(=N)n(Cc2ccccc2)c2ccccc21 (stereo unspecified)	n	n	n	n	n	n
CC#CCN(Cc1ccco1)C(=O)c1ccc(OC2CCN(Cc3ccccn3)CC2)cc1	n	n	n	n	9.8	n
CNC(=O)Nc1cc(NC(=O)NC)cc(C(F)(F)F)c1	n	n	n	n	n	n
O=C(CSc1ccc2nnc(CCNC(=O)c3ccc(F)cc3)n2n1)NCc1ccco1	n	n	n	n	n	n
SMILES	PolyA inh	NALP1 yeast inh	HTR5A inv ctr	OPRM1-OPRD1 inv	HTR5A ag	OPRM1-OPRD1 ag
CCOc1ccc(CNC(=O)CCn2c(=O)oc3ccccc32)cc1OC	n	n	n	n	n	n
COC(=O)c1cccc(NC(=O)CSc2nnc(C)o2)c1	n	n	n	n	n	n
Cc1ccc(-c2n[nH]c(=S)n2/N=C/C=C\c2ccccc2[N+](=O)[O-])cc1	n	n	n	n	n	n
CCOc1ccc(-n2c(C)nc3cc(C(=O)NCCCN4CCOCC4)ccc32)cc1	n	26	n	n	n	n
Cc1cc(Oc2ccc(Cl)cc2)nc(-c2ccccc2O)n1	n	32	n	n	n	n
Cc1ccc(CNC(=O)C2CCN(S(=O)(=O)c3ccc4c(c3)CC(C)N4C(=O)C3CCC3)CC2)o1 (stereo unspecified)	n	n	n	n	11	n
